From PubChem BioAssay (Tox21) come the findings set out here.

A short description of assay [1]: A CellTox Green Cytotoxicity Assay to monitor cytotoxicity in HEK293 cells - 40 hour (AID 1224871). Further: nearly all actives have a fitted effect of over 45% in size. Further: potency means the concentration at half of the fitted maximal effect. In outline: (§1)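 Cells (HEK293, 600/well) and dye reagent are dispensed together. After 5 h at 37 C, 23 nL compound is pinned in. Plates stay at 37 C for 40 h with fluorescence read at 0h, 8h, 16h, 24h, 32h and 40h.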
The nature of assay [2]: qHTS RealTime-Glo MT Cell Viability Assay in HepG2 cells - 8 hour (AID 1224873). Further: nearly all actives have a fitted effect of over 55% in size. The essentials: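 Real-time viability: cells seeded at 600 per well together with NanoLuc and cell-permeant prosubstrate, compounds added after 5 h incubation. Luminescence tracked at 0, 8, 16, 24, 32 and 40 h of exposure.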
Assay [3] in a line: A CellTox Green Cytotoxicity Assay to monitor cytotoxicity in HEK293 cells - 24 hour (AID 1224875). Further: series mostly up to about 77 µM; nearly all actives have a fitted effect of over 45% in size. In outline:
as §1

Assay [4] is described as follows: qHTS RealTime-Glo MT Cell Viability Assay in HepG2 cells - 32 hour (AID 1224877). Further: nearly all actives have a fitted effect of over 55% in size. Further: potency means the concentration at half of the fitted maximal effect. In outline: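 HepG2 cells (600/well) were dispensed with RealTime-Glo reagents, incubated 5 h at 37 °C, then treated with compounds in DMSO for up to 40 h. Nonlytic NanoLuc luminescence reflecting viable cells was read at each stated time point.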
Assay [5] is described as follows: qHTS RealTime-Glo MT Cell Viability Assay in HEK293 cells - 0 hour (AID 1224880). Further: nearly all actives have a fitted effect of over 45% in size. Further: potency means the concentration at half of the fitted maximal effect. The essentials:
(§2)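 Real-time viability in HEK293: signal arises when living cells convert a prosubstrate for NanoLuc in the medium, so luminescence tracks viable cell number. Compound (23 nL, DMSO) added 5 h post-seeding; kinetic reads at 0–40 h, 37 C.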

Assay [6] can be described thus: A CellTox Green Cytotoxicity Assay to monitor cytotoxicity in HepG2 cells - 16 hour (AID 1224876). Further: nearly all actives have a fitted effect of over 45% in size. The essentials:
(§3)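 Cells and non-lytic dye reagent are dispensed together (600 HepG2 cells/well) and incubated 5 h before DMSO compound transfer. Kinetic fluorescence is then recorded in the same wells during 40 h at 37 C.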

The nature of assay [7]: A CellTox Green Cytotoxicity Assay to monitor cytotoxicity in HepG2 cells - 24 hour (AID 1224878). Further: nearly all actives have a fitted effect of over 45% in size. In outline: as §3
Assay [8] in a line: A CellTox Green Cytotoxicity Assay to monitor cytotoxicity in HepG2 cells - 40 hour (AID 1224879). Further: nearly all actives have a fitted effect of over 40% in size. Further: potency means the concentration at half of the fitted maximal effect. The essentials:
as §3

A short description of assay [9]: qHTS RealTime-Glo MT Cell Viability Assay in HEK293 cells - 40 hour (AID 1224874). Further: nearly all actives have a fitted effect of over 50% in size. Further: potency means the concentration at half of the fitted maximal effect. The conditions noted are these: RealTime-Glo luminescence; max response: hits give low values. In outline: as §2

Records with an inconclusive call do not appear. Unmarked numbers belong to inactive results. The source made the active and inactive calls. The call rests on the fitted dose curve; in most records, active means well fitted curve in the direction sought with a large enough effect in the repeat runs; inconclusive means weak or mixed curves; inactive means no such curve, though single readings can be large; an effect the other way counts as inactive or inconclusive.
On the % scale 0 is the no-effect control and ±100 the full control effect.

`O=C(OCCOCCO)c1ccccc1Nc1cccc(C(F)(F)F)c1`: the Potency in assay [1] was 2.39 µM (active). Further, the Potency result in assay [2], in [3], in assay [4] and in [5] was “inactive” throughout.

In the case of `Cc1c(C(=O)NN2CCCCC2)nn(-c2ccc(Cl)cc2Cl)c1-c1ccc(Cl)cc1`, the Potency result in [1], in assay [2], in assay [3], in assay [6], in assay [4] and in assay [7] was “inactive” each time. Besides, the Potency result in assay [8] and in assay [5] was “inactive” each time.

As for `CCOC(=O)c1ccccc1C`, the Potency result in assay [1], in [3], in assay [6], in assay [4], in assay [7] and in [8] was “inactive” in each case. Moreover, the Potency result in assay [5] was “inactive”. The max response in assay [9] was -14.1%.

Regarding `Cc1nc2ccccc2s1`, the Potency entry in assay [1], in assay [2], in [3], in [6], in [4] and in [8] was “inactive” each time. Moreover, the Potency entry in [5] was “inactive”. The max response in [9] is 2.93%.

As to `COc1cc2[nH]c(=O)[nH]c(=O)c2cc1OC`, the Potency result in assay [1], in assay [2], in [3], in [6], in assay [4] and in [8] was “inactive” in each case. Moreover, in assay [5], the Potency entry was “inactive”. Moreover, the max response in assay [9] is 1.95%.

As for `CCCCN(CCCC)CCCOC(=O)c1ccc(N)cc1`, the Potency result in [1], in assay [2], in [3], in assay [4], in assay [7] and in assay [8] was “inactive” throughout. Also, the Potency entry in [5] is “inactive”. In addition, in [9], the max response was -19.3%.

Consider `N#C/C(=C1\SCC(c2ccccc2Cl)S1)n1ccnc1` (stereo not drawn), for which the Potency result in [1], in assay [2], in [3], in assay [6], in assay [4] and in [7] was “inactive” throughout. For the same compound, the Potency result in [8] and in assay [5] was “inactive” in each case.

For `Brc1cc(-c2ccc(Br)c(Br)c2Br)cc(Br)c1Br`, the Potency entry in [1], in assay [2], in [3], in assay [6], in assay [4] and in assay [7] was “inactive” each time. The Potency entry in assay [5] was “inactive”. Besides, the max response in [9] was 4.87%.

Consider `CC1(C)C2=CCCC(C)(C)[C@]23CC[C@H]1C3`, for which the Potency in assay [1] was 38.9 µM (active); in assay [5], 24.5 µM (active). In addition, the Potency result in [2], in assay [3], in assay [6] and in assay [4] was “inactive” each time. For the same compound, in [9], the max response was -11.7%.

On to `Cc1occc1C(=O)Nc1ccc(C(=O)N2CCC(F)(F)/C(=C\C(=O)N3CCC(N4CCCCC4)CC3)c3ccccc32)cc1`, for which the Potency result in assay [1], in assay [3], in assay [6], in assay [4], in [7] and in [5] was “inactive” throughout. In addition, the figures for the Potency in assay [9] and in assay [8] were 6.83 µM (active) and 15.3 µM (active), respectively.

`COc1ccc(C(=O)c2cccc(O)c2)c(OC)c1`: the Potency result in assay [1], in [2], in [3], in assay [6], in [4] and in assay [7] was “inactive” each time. The Potency result in assay [8] and in assay [5] was “inactive” each time.

Take `OC/C(Br)=C(\Br)CO`: the Potency entry in assay [1], in assay [2], in [6], in assay [4], in assay [7] and in assay [8] was “inactive” each time. Besides, the Potency result in [5] is “inactive”. Further, in [9], the max response was 0.37%.

For `Cc1nccn1-c1ccc(Sc2cccc(C3(C(N)=O)CCOCC3)c2)cc1`, the Potency entry in [1], in assay [2], in [3], in [6] and in [5] was “inactive” throughout. Also, the Potency in assay [9] is 1.23 µM (active).

Regarding `CC1CC(O)CC(C)(C)C1` (stereo not drawn), the Potency result in assay [1], in [2], in assay [3], in assay [6], in assay [4] and in assay [7] was “inactive” each time. Besides, the Potency result in assay [8] and in [5] was “inactive” in each case. Further, the max response in assay [9] was -3.83%.

Regarding `C[N+]1(C)CCC(=C(c2ccccc2)c2ccccc2)CC1`, the Potency result in [1], in assay [3], in [6], in [4], in assay [7] and in [8] was “inactive” in each case. In addition, in [5], the Potency result was “inactive”. Besides, the max response in assay [9] is 7.64%.

For `CCCCCCOC(=O)C(C)C`, the Potency result in assay [1], in assay [2], in assay [3], in assay [6], in assay [4] and in assay [7] was “inactive” in each case. In addition, the Potency result in [8] and in assay [5] was “inactive” each time. Besides, the max response in [9] was 6.06%.

Regarding `CN(C(=O)C(Cl)Cl)c1ccc(OC(=O)c2ccco2)cc1`, the Potency result in [1], in [2], in [3], in assay [6], in [4] and in assay [7] was “inactive” in each case. The Potency entry in assay [8] and in assay [5] was “inactive” in each case. Besides, the max response in [9] was -3.14%.

As for `CO[C@H]1O[C@H](CO)[C@@H](O)[C@H](O)[C@H]1O`, the Potency entry in assay [1], in assay [2], in assay [3], in assay [6], in [4] and in assay [7] was “inactive” in each case. Also, the Potency result in assay [8] and in assay [5] was “inactive” each time. The max response in assay [9] was 5.92%.

On to `O=c1[nH]c2ccc(S(=O)CCN3CCC(Cc4ccc(F)cc4)CC3)cc2o1` (stereo not drawn), for which the Potency entry in assay [1], in assay [2], in [3], in assay [6], in assay [4] and in [7] was “inactive” in each case.

On to `C(=C\c1ccccc1)/CN1CCN(C(c2ccccc2)c2ccccc2)CC1`, for which the Potency result in [1], in assay [2], in [3], in assay [6], in assay [4] and in assay [7] was “inactive” each time. Also, the Potency entry in [5] is “inactive”.

Consider `CCc1c2c(nc3ccc(OC(=O)N4CCC(N5CCCCC5)CC4)cc13)-c1cc3c(c(=O)n1C2)COC(=O)[C@]3(O)CC`, for which the Potency entry in assay [1], in assay [3], in [6], in assay [4], in assay [7] and in [5] was “inactive” throughout. Besides, the Potency in assay [9] is 2.39 µM (active).

Consider `O=C(CCCCCCCCC#CI)Oc1ccccc1`, for which the Potency result in [1], in [3], in [6], in [7], in assay [8] and in assay [5] was “inactive” each time. Moreover, the Potency in [9] was 5.35 µM (active); in assay [4] it was 4.77 µM (active).

With `C=CC(C)(C)CC(=O)OC`, the Potency entry in assay [1], in assay [2], in assay [3], in [6], in [4] and in assay [8] was “inactive” each time. Moreover, the Potency entry in assay [5] was “inactive”. The Potency in assay [9] was 1.55 µM (active).
